Source: PubChem BioAssay AID1491 (National Center for Advancing Translational Sciences (NCATS), 2009)
Values joined by “and” are separate entries in the source; they are usually repeats but may differ in a detail not shown here. Equal values may be shown once. Records with an inconclusive call do not appear. Values without a mark were called inactive. Active and inactive are the calls of the source. Calls come from the whole dose curve; as a rule, active = well fitted inhibition curve with a large enough effect in the main read-out, with a control signal flat; inconclusive = small, poorly fitted or top-dose-only effect, or a change in a side signal; inactive = flat fitted curve, though single readings scatter.

Each compound was assayed against Neuropeptide S receptor (Homo sapiens) (UniProt Q6W5P4) (assay: Confirmation Concentration-Response Assay for Antagonists of the Neuropeptide S Receptor: cAMP Signal Transduction). Details: CHO-NPSR cells, cAMP TR-FRET, antagonist mode; series mostly up to 22.3 µM; activity change, negative = inhibition: at the top concentration.
Chain of Neuropeptide S receptor (Homo sapiens) (Q6W5P4 whole entry, looked up): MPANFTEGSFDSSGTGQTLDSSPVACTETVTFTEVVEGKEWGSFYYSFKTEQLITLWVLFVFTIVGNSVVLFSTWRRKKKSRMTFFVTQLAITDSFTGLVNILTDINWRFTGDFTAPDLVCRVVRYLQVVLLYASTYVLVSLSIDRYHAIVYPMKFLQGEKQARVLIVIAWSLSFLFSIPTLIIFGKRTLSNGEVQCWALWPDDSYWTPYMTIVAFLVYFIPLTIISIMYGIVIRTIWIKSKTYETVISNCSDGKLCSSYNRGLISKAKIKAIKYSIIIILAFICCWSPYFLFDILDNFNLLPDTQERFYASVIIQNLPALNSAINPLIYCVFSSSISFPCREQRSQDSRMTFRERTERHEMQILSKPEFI
From the text: NIH Chemical Genomics Center [NCGC] NIH Molecular Libraries Probe Production centers Network [MLPCN] MLPCN Grant: X01-DA026210-01 Assay Submitter (PI): Heilig, Markus Alexander NCGC Assay Overview: Neuropeptide S receptor (NPSR), previously known as GPR154, is a recently de-orphanized G protein coupled receptor. Its endogenous ligand is the 20 amino acids peptide Neuropeptide S (NPS). […] NPS and its receptor are found in various tissues. Specifically they are highly expressed in brain areas that have been implicated in modulation of arousal, stress and anxiety. Central administration of NPS in mice produces an unusual profile of activity by inducing wakefulness and arousal, while at the same time suppressing anxiety. Therefore, NPSR may represent a novel drug target for the treatment of sleep and anxiety disorders. To identify NPSR antagonists, we developed a cell-based cAMP assay. NPS can stimulate the production of cAMP in Chinese hamster ovary cells stably expressing NPS receptor. This change in intracellular cAMP level can be detected by a homogeneous LANCE cAMP assay based on the TR-FRET (time resolved fluorescence resonance energy transfer) between a europium-labeled cAMP tracer complex and a cAMP-specific antibody labeled with Alexa Fluor 647. The europium-labeled cAMP tracer complex is formed by the tight interaction between Biotin-cAMP (b-cAMP) and streptavidin labeled with Europium-W8044 chelate (Eu-SA). Light pulse at 320 nm excites the europium of the cAMP tracer and the energy emitted is transferred to the Alexa molecule bound to the cAMP antibody, generating a TR-FRET signal at 665 nm. Residual energy from the europium will produce a light at 620 nm. The native unlabeled cAMP from cell lysates competes with the europium-cAMP tracer for antibody binding and reversely reduces the emission signal of Alexa by interrupting FRET between the two labeled molecules. Both emission signals from the FRET donor (620 nm) and the acceptor (665 nm) can be detected by a plate reader in the TRF mode. Expression of result in fluorescence ratio (665 nm/620 nm) helps to normalize differences due to cell density and reagent dispensing. This assay was successfully optimized to a 1536-well plate format. Select compounds from the primary screen (AID 1461) were chosen for confirmation based on potency, efficacy, SAR, and activity across other assays in PubChem and at NCGC. Other compounds are analogs of active compounds from the primary sceen.
NCGC Assay Protocol Summary: A Chinese hamster ovary (CHO) cell line stably expressing the NPS receptor (CHO-NPSR) was obtained from Dr. Heilig lab at NIAAA and maintained in F-12 Kaighn's media (Invitrogen, Carlsbad, CA, 21127) supplemented with 10 % FBS, 100 units/ml penicillin, 100 ug/ml streptomycin and 250 ug/ml geneticin at 37C, 5% CO2 in a humidified atmosphere. Before the assay, aliquots of cells were frozen and stored at -135C. The assay was performed in 1536-well format. Data are reported for both the ratio of the two emission wavelengths, and also for the component 'donor' channel, Em2=620. […] IC50 values were determined from concentration-response data modeled with the standard Hill equation. NPS 1536-well assay protocol: (1) Fresh or frozen CHO-NPSR cells were suspended in F-12 Kaighn's media supplemented with 10 % FBS, 100 units/ml penicillin and 100 ug/ml streptomycin. Cells were plated at 4 ul/well (1200 cells) to white, tissue culture treated 1536-well plates, and then cultured at 37C, 5 % CO2 for 16 to 30 hours. (2) Add 23 nl/well of compound in DMSO solution. The final titration for each compound was between 0.6 nM and 46 uM. (3) Add 1 ul of stimulation reagent (1X HBSS buffer, 5 mM HEPES, 0.1% BSA, 500 uM RO-201724 (Sigma-Aldrich, B8279), 1.5% Alexa 647-labeled anti-cAMP antibody (from Perkin Elmer), 100 nM NPS) (4) Incubation at 37C, 5 % CO2 for 60 min. (5) Add 1 ul/well detection reagent. […]
Potency is the fitted concentration of half-maximal effect.
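Throughout, for activity change, negative = inhibition: 0% = DMSO with NPS and full inhibition = wells lacking NPS.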

| Structure (SMILES) | activity change, negative = inhibition [%] | Potency |
| --- | --- | --- |
| NC(=O)OCC(COC(N)=O)c1ccccc1 | -6.16 |  |
| CC(=O)n1nc2nc(C)cc(C)c2c1N | 8.9 |  |
| Cc1oc2c(c1C(=O)NCc1cccnc1)C(=O)c1ccccc1C2=O | -5.45 |  |
| Brc1ccc(CSc2ncn[nH]2)cc1 | -6.38 |  |
| Cn1c(COc2ccccc2)nnc1SCc1cc(=O)[nH]c2ccccc12 | -3.92 |  |
| O=C(COC(=O)c1ccccc1C(=O)c1ccc(Cl)c([N+](=O)[O-])c1)NC1CCCCCC1 |  | 4.47 µM (active) and 8.91 µM (active) |
| O=C(NCc1ccccc1)Nc1ncnc2c1C(c1ccccc1)c1c(ccc3ccccc13)O2 (stereo not given) |  | 2.24 µM (active) |
| Cc1cccc(N2CCN(C(=O)c3ccc(CNc4c(N5CCC(C)CC5)c(=O)c4=O)cc3)CC2)c1C | -16.2 |  |
| CCSc1nc2c(c(=O)n1Cc1ccccc1)SC(C)C2 (stereo not given) | -1.72 |  |
| O=C(O)CCCCCNc1nc(=S)[nH]c2ccccc12 | -0.723 |  |
| C=CCOc1c(Cl)cc(CNc2ccc(N(C)C)cc2)cc1OC | -13.4 |  |
| O=C(O)c1cccc(Nc2ncnc3ccccc23)c1 | 8.17 |  |
| N#Cc1c(-c2ccccc2)c(-c2ccccc2)nn(CC(=O)NNC(=O)Nc2ccc(Cl)c(Cl)c2)c1=O | -5.78 |  |
| O=C(Nc1ccc(Oc2c(F)c(F)c(F)c(F)c2F)cc1)OC1CCN2Cc3ccccc3N=C12 (stereo not given) |  | 11.2 µM (active) |
| CC(C)(C)OC(=O)Nc1ncnc2c1C(c1ccccc1)c1c(ccc3ccccc13)O2 (stereo not given) |  | 3.55 µM (active) |
| COCCCn1cnc2c(c1=O)c1nc3ccccc3nc1n2CCc1ccccc1 | 9.86 |  |
| CCC(C)(C)NC(=O)Cc1ccc(C)cc1 | 11.3 |  |
| COc1cc(/C=C2\SC(c3ccc(C)cc3)=NC2=O)cc(OC)c1O |  | 10 µM (active) |
| N#Cc1cnn(-c2ncnc3sc4c(c23)CCCC4)c1N | -16.9 |  |
| CN(C)C(=O)Oc1cccc([N+](C)(C)C)c1 | -5.44 |  |

| Structure (SMILES) | activity change, negative = inhibition [%] | Potency |
| --- | --- | --- |
| COc1ccc(/C=C2\CCCC3C2=NN(C(=O)c2ccco2)C3c2ccc(OC)c(OC)c2)cc1OC (stereo not given) |  | inactive |
| CN(C)C(=S)N=Nc1[nH]c2ccccc2c1O |  | 10 µM (active) |
| Cc1ccc(-c2ccc(/C=C3\C(=O)ON=C3c3ccccc3)o2)c([N+](=O)[O-])c1 |  | 2.82 µM (active) |
| O=C(CSc1cccc[n+]1[O-])Nc1ccccc1Oc1ccccc1 | -6.76 |  |
| C=CCn1c(SCCN2C(=O)c3ccccc3C2=O)nc2scc(-c3ccccc3)c2c1=O | -9.23 |  |
| CCn1cc(C(=O)NCC2CCCO2)c(=O)c2cc(S(=O)(=O)N3CCCCCC3)ccc21 (stereo not given) | 17.2 |  |
| O=C(CSc1n[nH]c(-c2cccnc2)n1)Nc1ccnc2ccccc12 | -2.52 |  |
| CCN(CC)S(=O)(=O)c1ccc2c(c1)nc(SC(C)C(N)=O)n2-c1ccc(OC)cc1 (stereo not given) | -17.6 |  |
| CCOc1ccccc1NC1=CC(=O)CC(c2ccccc2)C1 (stereo not given) | -1.81 |  |
| Nn1c(COc2ccccc2)nnc1SCc1cc(=O)[nH]c2ccccc12 | 8.5 |  |
| CCOC(=O)CC(=O)Nc1ncnc2c1C(c1ccccc1)c1c(ccc3ccccc13)O2 (stereo not given) |  | 0.794 µM (active) |
| CCOC(=O)C1CCCN(c2ncnc3c2oc2ccccc23)C1 (stereo not given) |  | 50.1 µM (active) and 12.6 µM (active) |
| CCO[C@@H]1OC(C(=O)NCc2nc3ccccc3[nH]2)=C[C@H](c2ccc(C(F)(F)F)cc2)[C@H]1CCCO | -6.49 |  |
| COC(=O)/C(=C1/Oc2cc(C)oc(=O)c2S1)C(F)(F)F | -13.3 |  |
| Cc1cc(OCC(=O)c2ccc(Br)cc2)ccc1N1C(=O)CCC1=O | -12.9 |  |
| NC(=O)c1ccsc1NC(=O)c1ccc(S(=O)(=O)N2CCCC2)cc1 | -20.8 |  |
| CCOC(=O)c1cnc(Nc2nc3ccccc3o2)nc1CSC(=S)N(CC)CC | -11.7 |  |
| COc1ccc2nc(NC(=S)N(C)C)sc2c1 | -7.19 |  |
| CC1CCCc2sc3nc(N4CCN(CCO)CC4)n4ncnc4c3c21 (stereo not given) | 17.5 |  |
| CCCCOc1ccc(OCCCN2CCOCC2)cc1 | -6.85 |  |
